From PubChem BioAssay
TMEM16A inh: mouse TMEM16A channel inhibition, primary screen | normalized B-score (activity score, 25-100; higher = stronger inhibition) at 10 µM | 1.2% of 310,000 active | HEK293 TMEM16A/YFP iodide influx fluorescence, ionomycin | Q8BHY3;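 active means ratio plate-corrected score three or more library SD toward inhibition, starting fluorescence score within five deviations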;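 further: score derived from kinetic fluorescence span divided by baseline fluorescence per well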
CHT allo act: human CHT allosteric activation; CHT-expressing cells, membrane potential dye, choline EC20; hits give high values; LV-AA mutant CHT in HEK293 cells; B-score at 10 µM; 0.49% of 310,000 active;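 active means initial fluorescence not abnormally high and integrated response B-score, plate-corrected, over 3 SD above library mean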
IDE inh: cellular human IDE inhibition; P14735; HEK cells, FAbetaB cleavage, fluorescence polarization; inhibition, % at 5.59 µM; 0.41% of 320,000 active;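 active means percent inhibition above the average of all tested compounds plus 3 SD, set per screening campaign, cut at about 16% in these data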;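 further: IDE supplied by intact live HEK cells; FP after avidin binding of uncleaved biotin substrate so inhibition keeps polarization high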
CHT block: inhibits the human high affinity choline transporter; CHT-expressing cells, membrane potential dye, choline response; hits give low values; B-score at 10 µM; 0.86% of 310,000 active; AID 488975;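 active means B-score over 3 SD under the library average, and starting fluorescence ratio not unusually high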;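 further: choline stimulus applied at its EC90 after an EC20 pre-addition; B-score computed on integrated fluorescence ratio after choline addition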
IDE cell activ: IDE (human) activation, cell-based; P14735; HEK cells, FAbeta-B cleavage, fluorescence polarization; 0% vehicle, 100% cell-free pure enzyme wells; activation, % at 5.96 µM; 0.073% of 340,000 active; AID 493087;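 active means activation above the mean of all tested compounds plus 3 SD, set per screening campaign, cut at about 17% in these data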
ANO1 activ: mouse TMEM16A channel activation, primary screen; 0.3% of 340,000 active; B-score at 10 µM; HEK293 TMEM16A/YFP-H148Q/I152L, iodide quench fluorescence; hits give low values;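 active means fluorescence-ratio B-score plate-corrected deviation score at least 3 library SD below zero, with starting fluorescence score within 5 deviations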;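 further: channel opened by trigger with iodide after compound preincubation; score built on the fluorescence ratio of max minus min over baseline; more negative score means more quench and so TMEM16A activation or potentiation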
A number is an active result. Sampled rows, rich in hits. Any-hit rate of the full collection: about 2.7%.

How did C[C@@H]1[C@H](O)C[C@@]23COC(=O)C2=CCC[C@@H]3[C@@]1(C)CC/C(=C/CO)CO do in these assays?
TMEM16A inh: inactive; CHT allo act: inactive; IDE inh: inactive; CHT block: inactive; IDE cell activ: inactive; ANO1 activ: inactive

What do the screens show for `CC1(c2ccc(OC(F)F)cc2)NC(=O)N(CC(=O)Nc2ccc(F)cc2)C1=O` (configuration not stated)?
TMEM16A inh: inactive; CHT allo act: inactive; IDE inh: inactive; CHT block: inactive; IDE cell activ: inactive; ANO1 activ: inactive

Results for CCOC(=O)N1CCc2c(sc(NC(=O)c3ccc(Cl)s3)c2C(N)=O)C1 ?
TMEM16A inh: 100; CHT allo act: inactive; IDE inh: inactive; CHT block: inactive

What do the screens show for `CC1(c2ccc(OC(F)F)cc2)NC(=O)N(CC(=O)Nc2ccc(OC(F)F)cc2)C1=O` (configuration not stated)?
TMEM16A inh: inactive; CHT allo act: inactive; IDE inh: inactive; CHT block: inactive; IDE cell activ: inactive; ANO1 activ: -13.6

How did CCc1cccc(NC(=S)N2CCC(c3ccccc3)C2)c1 (configuration not stated) do in these assays?
TMEM16A inh: inactive; CHT allo act: inactive; IDE inh: inactive; CHT block: inactive; IDE cell activ: inactive; ANO1 activ: -5.7

Results for CC(NC(=O)/C(C#N)=C/c1ccco1)c1ccccc1 (configuration not stated) ?
TMEM16A inh: inactive; CHT allo act: inactive; IDE inh: inactive; CHT block: inactive; IDE cell activ: inactive; ANO1 activ: inactive

How did Nc1cccc2c1C(=O)N(CCOc1ccc(F)cc1)C2=O do in these assays?
TMEM16A inh: inactive; CHT allo act: inactive; IDE inh: inactive; CHT block: inactive; IDE cell activ: inactive; ANO1 activ: inactive

How did O=C(Cn1nc(-c2ccccc2Cl)ccc1=O)Nc1ccc(Br)cc1 do in these assays?
TMEM16A inh: inactive; CHT allo act: inactive; IDE inh: inactive; CHT block: inactive; IDE cell activ: inactive; ANO1 activ: -30.1

Results for CNC[C@H](Cc1ccccc1)NC[C@@H](Cc1cccc2ccccc12)NCCc1ccc(C)cc1 ?
TMEM16A inh: 100; CHT allo act: inactive; IDE inh: inactive; CHT block: inactive; IDE cell activ: 18.1; ANO1 activ: inactive

What do the screens show for `COc1ccc(/C=N/Nc2cc(C)nc3ccc(OC)cc23)c(OC)c1`?
TMEM16A inh: 100; CHT allo act: inactive; IDE inh: inactive; CHT block: inactive; IDE cell activ: inactive; ANO1 activ: inactive

How did O=C(CCN=C1NS(=O)(=O)c2ccccc21)NCc1ccccc1F do in these assays?
IDE inh: inactive; IDE cell activ: inactive; ANO1 activ: inactive

How did Cc1ccc(S(=O)(=O)N2CCOCC2)cc1NC(=O)COC(=O)/C=C/c1ccco1 do in these assays?
IDE inh: inactive; IDE cell activ: inactive; ANO1 activ: inactive

How did CCn1nc(C(=O)NCCc2ccc3c(c2)OCCO3)c2ccccc2c1=O do in these assays?
IDE inh: inactive; IDE cell activ: inactive; ANO1 activ: inactive

Results for CC1CCN(Cc2cc(=O)oc3cc4c(cc23)CCCC4)CC1 ?
TMEM16A inh: inactive; CHT allo act: inactive; IDE inh: inactive; CHT block: inactive; IDE cell activ: inactive; ANO1 activ: inactive

How did Clc1ccccc1-c1nnc2sc(-c3ccccn3)nn12 do in these assays?
IDE cell activ: inactive; ANO1 activ: inactive

What do the screens show for `CCCCCCCCCCCCCCCC[n+]1cccc2ccccc21`?
TMEM16A inh: 100; CHT allo act: 8.7; IDE inh: inactive; CHT block: inactive; IDE cell activ: inactive; ANO1 activ: inactive

What do the screens show for `COc1ccc(OCC(O)Cn2c(Br)nc3c2c(=O)[nH]c(=O)n3C)cc1` (configuration not stated)?
TMEM16A inh: inactive; CHT allo act: inactive; IDE inh: inactive; CHT block: inactive; IDE cell activ: inactive; ANO1 activ: -28.1

Results for COc1cc(OC)c(NC(C)C(=O)N2CCCC2)cc1Cl (configuration not stated) ?
TMEM16A inh: inactive; CHT allo act: inactive; IDE inh: inactive; CHT block: -8.7; IDE cell activ: inactive; ANO1 activ: inactive

How did CN(C)c1ccc(S(=O)(=O)N2CCCCC2)cc1NC(=O)CCNC(=O)c1ccc(Cl)cc1 do in these assays?
IDE inh: inactive; IDE cell activ: inactive; ANO1 activ: inactive
